Measurements published in PubChem BioAssay (NCATS).
Several values for one entry are separate records, joined by “and”; a condition that tells them apart may be missing. Equal values may be shown once. Values without a mark were called inactive. Results filed as inconclusive are left out. Where a call stands in place of a potency, no number is given. Activity calls are given as the source filed them. Unless noted, the call rests on the fitted dose curve; in most records, active means well fitted curve in the direction sought with a large enough effect; inconclusive means small, poorly fitted or top-dose-only effect, or another doubt; inactive means no such curve, though single readings can be large; an effect the other way counts as inactive or inconclusive.

Legend:
[1] = Cell Viability - MRC5 (AID 434; calls by dose curve;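 further: potency means the concentration at half of the fitted maximal effect; cells exposed to compound for 40 hours at 37 °C; potency reflects cytotoxicity seen as loss of intracellular ATP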); details: MRC5 lung fibroblast viability, qHTS
Outline: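 Decrease in intracellular ATP, quantified by luciferase light output, reflects compound toxicity toward MRC5 cells exposed for 40 hr in complete culture medium. Concentration-response curves, scaled between DMSO and 100 uM tamoxifen, gave AC50 values.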

[2] = Cellular Toxicity (caspase-3) HUV-EC-C (AID 656); details: HUV-EC-C cells, caspase-3 activation (apoptosis), vehicle = 0, 100 µM tamoxifen = 100%; series mostly up to 92.2 µM
Outline: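 HUV-EC-C endothelial cells, 1000/well, were pre-incubated 5 hr at 37°C, then exposed to compounds for 16 hr at 37°C. Caspase-Glo 3/7 luminescence was read after 20 min at room temperature. AC50 came from Hill fits, normalized to DMSO and 100 uM tamoxifen.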

[3] = Cellular Toxicity (caspase-3) BJ (AID 658); details: BJ fibroblasts, luminescence, normalized: DMSO 0%, staurosporine 100%; series mostly up to 91.7 µM
Outline: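 Plated BJ cells (1000/well) rested 5 hr, received compound for 16 hr at 37 °C, then Caspase-Glo 3/7 reagent for 1 hr at room temperature before luminescence reading.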

[4] = Cellular Toxicity (caspase-3) Mesangial (AID 660); details: mesangial cells, normalized: DMSO 0%, 100 µM tamoxifen 100%; series mostly up to 91.7 µM;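 further: combined caspase 3 and 7 activity read by Caspase-Glo luminescence; cells exposed to compound for 16 h before the caspase read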
Outline: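 Luminescent Caspase-Glo 3/7 readout (aminoluciferin substrate cleavage, 20 min RT) after 16 h compound exposure at 37 °C of normal human mesangial cells. Signal increase normalized between DMSO basal and 100 uM tamoxifen; Hill-equation AC50.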

[5] = Cellular Toxicity (caspase-3) H-4-II-E (AID 663); details: H-4-II-E rat hepatoma; Potency: caspase-3 activation; series mostly up to 92.2 µM;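 further: cells exposed to compound for 16 hr before readout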
Outline: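 Caspase 3/7 activation measured in H-4-II-E cells in complete culture medium after 16 hr treatment at 37 °C, using luciferase-coupled substrate readout; AC50 values come from Hill-equation fits of normalized concentration-response data.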

[6] = molecular target: Cytochrome P450 3A4 (Homo sapiens) (UniProt P08684); assay: qHTS Assay for Inhibitors and Substrates of Cytochrome P450 3A4 (AID 884); details: recombinant CYP3A4, Luciferin-PPXE luminescence; series mostly up to 57.1 µM; further: nearly all actives have a fitted effect of over 50% in size
Chain of Cytochrome P450 3A4 (Homo sapiens) (P08684 whole entry, looked up): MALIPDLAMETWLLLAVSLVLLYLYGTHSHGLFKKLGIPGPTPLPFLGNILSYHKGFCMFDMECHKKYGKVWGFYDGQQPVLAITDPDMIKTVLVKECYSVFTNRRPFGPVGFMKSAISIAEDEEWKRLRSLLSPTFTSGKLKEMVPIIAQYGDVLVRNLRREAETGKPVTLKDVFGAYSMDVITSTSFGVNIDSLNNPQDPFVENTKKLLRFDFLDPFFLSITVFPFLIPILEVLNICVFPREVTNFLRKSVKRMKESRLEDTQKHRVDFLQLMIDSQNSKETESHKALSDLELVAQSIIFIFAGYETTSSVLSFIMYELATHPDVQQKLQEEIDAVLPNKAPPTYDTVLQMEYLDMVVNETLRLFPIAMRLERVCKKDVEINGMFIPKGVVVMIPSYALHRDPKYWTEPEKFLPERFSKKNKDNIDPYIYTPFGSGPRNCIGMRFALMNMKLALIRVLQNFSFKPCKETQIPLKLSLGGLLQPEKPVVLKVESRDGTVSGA
Outline: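 Luminescent readout of luciferin produced by CYP3A4 (20 nM) dealkylation of Luciferin-PPXE, 25 uM (its KM). NADPH-driven reaction ran 60 min at RT after 10 min compound preincubation; data scaled to 57 uM ketoconazole as 100% inhibition.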

[7] = Cell Viability - LYMP1-002 - Assay at 16 hr (AID 948); details: LYMP1-002 lymphoblastoid cell viability; series mostly up to 92.2 µM
Outline: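 Human lymphoblastoid cells (LYMP1-002), 2500/well, were preincubated 5 hr at 37 C, then exposed to compounds for 16 hr at 37 C in complete medium. Cellular ATP was read by CellTiter-Glo luminescence after 30 min at room temperature; AC50 from Hill fits.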

[8] = MultiTox-Fluor Cytotoxicity Assay - LYMP1-003 - Dead Cells (AID 961); details: LYMP1-003 lymphoblastoid cells, dead-cell protease fluorescence; series mostly up to 92.2 µM; further: nearly all actives have a fitted effect of over 70% in size
Outline: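 LYMP1-003 human lymphoblastoid cells (2500/well) exposed to compound 16 h at 37 C in complete medium; dead-cell protease read with bis-AAF-R110 fluorescence (Ex/Em 485/520) after 60 min at room temperature. Normalized to DMSO and 15 uM tetraoctylammonium bromide; AC50 from Hill fit.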

[9] = Cell Viability - LYMP2-003 (AID 965); details: LYMP2-003 lymphoblastoid cell viability; series mostly up to 92.2 µM;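 further: cells exposed to compounds for 24 h before reading; nearly all actives have a fitted effect of over 50% in size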; further: potency means the concentration at half of the fitted maximal effect
Outline: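 Human lymphoblastoid cells (2500/well) were pre-incubated 5 hr at 37 C, then exposed to compounds over a concentration range for 24 hr at 37 C. Intracellular ATP was read by CellTiter-Glo luminescence; AC50 came from Hill-equation fits.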

[10] = Cell Viability - LYMP2-013 (AID 970); details: LYMP2-013 lymphoblastoid cells viability; series mostly up to 92.2 µM; further: nearly all actives have a fitted effect of over 55% in size; further: potency means the concentration at half of the fitted maximal effect
Outline: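 CellTiter-Glo luminescence (cellular ATP) read after 30 min at RT. Cells: human lymphoblastoid line, 2500/well, 24 hr compound exposure at 37 C. Tetraoctylammonium bromide positive control; AC50 via standard Hill fit of qHTS titrations.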

[11] = Cell Viability - LYMP1-002 - Assay at 24 hr (AID 993); details: LYMP1-002 lymphoblastoid cells viability; series mostly up to 92.2 µM
Outline: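 CellTiter-Glo luminescence (intracellular ATP) after 24 h compound exposure, 37 C, in LYMP1-002 human lymphoblastoid cells; decreased ATP taken as cytotoxicity. AC50 from standard Hill fit of concentration-response curves.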

[12] = qHTS assay for small molecule disruptors of the mitochondrial membrane potential - 1 hr assay (AID 651754; calls by dose curve; further: nearly all actives have a fitted effect of over 35% in size; further: potency means the concentration at half of the fitted maximal effect); details: series mostly up to 92.2 µM
Outline: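 Read-out: dye fluorescence at 490 nm ex/535 nm em (monomers) and 540 nm ex/590 nm em (aggregates) in HepG2 cells. Compound exposure 1 hr at 37C, followed by 30 min dye loading.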

[13] = qHTS assay for small molecule disruptors of the mitochondrial membrane potential - 5 hr assay (AID 651755; calls by dose curve; further: nearly all actives have a fitted effect of over 40% in size); details: JC-1-type ratio dye; series mostly up to 92.2 µM
Outline: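 Seed HepG2 overnight, add compound, incubate 5 hr at 37C and 5% CO2, stain 30 min with Mito-MPS, then measure monomer (490/535 nm) and aggregate (540/590 nm) fluorescence.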

[14] = qHTS assay for environmental chemicals that activate the Aryl hydrocarbon Receptor (AhR) signaling pathway (AID 651777); details: 1A2-DRE human hepatoma cells, luciferase, 24 h; activation: active compounds read high; further: nearly all actives have a fitted effect of over 15% in size
Outline: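 1A2-DRE human hepatoma reporter line; 1,200 cells/well; cmpd or DMSO 24 h, 37 C/5% CO2; One-Glo 30 min RT; luciferase lum.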

[15] = molecular target: Peroxisome proliferator-activated receptor alpha (Homo sapiens) (UniProt Q07869); assay: qHTS assay for small molecule agonists of the peroxisome proliferator-activated receptor alpha (PPARalpha) signaling pathway (AID 651778); details: PathHunter PPARalpha complementation, chemiluminescence, 6 h; active compounds read high
Chain of Peroxisome proliferator-activated receptor alpha (Homo sapiens) (Q07869 whole entry, looked up): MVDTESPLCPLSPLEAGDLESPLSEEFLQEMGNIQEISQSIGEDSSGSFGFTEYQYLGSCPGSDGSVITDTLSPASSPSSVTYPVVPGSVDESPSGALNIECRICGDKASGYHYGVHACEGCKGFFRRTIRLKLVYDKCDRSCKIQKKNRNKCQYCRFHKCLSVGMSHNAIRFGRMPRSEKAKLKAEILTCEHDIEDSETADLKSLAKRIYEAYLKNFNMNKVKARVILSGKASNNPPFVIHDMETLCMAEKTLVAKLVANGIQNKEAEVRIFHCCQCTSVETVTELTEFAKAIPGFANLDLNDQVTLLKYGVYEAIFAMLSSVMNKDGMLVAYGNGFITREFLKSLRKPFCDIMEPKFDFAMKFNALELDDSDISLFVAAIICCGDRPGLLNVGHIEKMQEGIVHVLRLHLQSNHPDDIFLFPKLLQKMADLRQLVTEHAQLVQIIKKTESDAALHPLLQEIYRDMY
Outline: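 Cells plated at 2,000/well and held overnight at 37 C, 5% CO2, then compound added by pin tool for 6 hr; after PathHunter detection reagent and 60 min at room temperature, chemiluminescence from enzyme complementation was read.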

[16] = molecular target: Nuclear receptor subfamily 1 group I member 2 (Rattus norvegicus) (UniProt Q9R1A7); assay: qHTS assay for small molecule activators of the rat pregnane X receptor (rPXR) signaling pathway (AID 651751; call rule not given here); details: rPXR reporter cells, luciferase (One-Glo), 24 h
Chain of Nuclear receptor subfamily 1 group I member 2 (Rattus norvegicus) (Q9R1A7 whole entry, looked up): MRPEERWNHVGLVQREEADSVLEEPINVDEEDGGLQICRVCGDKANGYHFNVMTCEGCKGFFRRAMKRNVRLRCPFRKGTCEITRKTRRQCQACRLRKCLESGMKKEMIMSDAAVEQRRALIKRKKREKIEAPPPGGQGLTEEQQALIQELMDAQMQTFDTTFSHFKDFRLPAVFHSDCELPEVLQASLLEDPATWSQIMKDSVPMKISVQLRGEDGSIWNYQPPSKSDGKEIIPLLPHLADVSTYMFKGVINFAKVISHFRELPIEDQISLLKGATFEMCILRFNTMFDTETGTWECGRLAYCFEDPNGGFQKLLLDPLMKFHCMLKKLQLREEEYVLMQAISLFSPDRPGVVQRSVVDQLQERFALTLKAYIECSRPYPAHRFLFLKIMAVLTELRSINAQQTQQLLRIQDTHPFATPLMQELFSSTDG

[17] = Cell Viability - LYMP2-011 (AID 969); details: LYMP2-011 lymphoblastoid cells viability; series mostly up to 92.2 µM; further: nearly all actives have a fitted effect of over 60% in size
Outline: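 Luminescent ATP read-out (CellTiter-Glo, 30 min RT) after 24 hr compound exposure at 37 C in human lymphoblastoid cells, 2500 cells/well. Decreasing ATP indicates cytotoxicity; AC50 from standard Hill fit.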

[18] = Cell Viability - LYMP2-026 (AID 989); details: LYMP2-026 lymphoblastoid cell viability, qHTS; series mostly up to 92.2 µM; further: nearly all actives have a fitted effect of over 50% in size
Outline: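 qHTS cytotoxicity: 2500 cells/well, 5 hr 37 C, compound 24 hr 37 C, CellTiter-Glo 30 min RT, luminescence. Tetraoctylammonium bromide positive control. AC50 via standard Hill fit.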

[19] = qHTS assay for small molecule activators of the human pregnane X receptor (PXR) signaling pathway (AID 720659; call rule not given here); details: DPX-2 HepG2 CYP3A4-luciferase, 24 h; series mostly up to 92.3 µM
[20] = molecular target: Nuclear receptor ROR-gamma (Homo sapiens) (UniProt P51449); assay: qHTS assay for small molecule antagonists of the retinoid-related orphan receptor gamma (ROR-gamma) signaling pathway (AID 651802); details: ROR-gamma antagonist cell reporter assay; series mostly up to 92.2 µM;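 further: CHO cells with doxycycline-induced ROR-gamma expression; luciferase reporter luminescence driven by ROR response element; nearly all actives have a fitted effect of over 60% in size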
Chain of Nuclear receptor ROR-gamma (Homo sapiens) (P51449 whole entry, looked up): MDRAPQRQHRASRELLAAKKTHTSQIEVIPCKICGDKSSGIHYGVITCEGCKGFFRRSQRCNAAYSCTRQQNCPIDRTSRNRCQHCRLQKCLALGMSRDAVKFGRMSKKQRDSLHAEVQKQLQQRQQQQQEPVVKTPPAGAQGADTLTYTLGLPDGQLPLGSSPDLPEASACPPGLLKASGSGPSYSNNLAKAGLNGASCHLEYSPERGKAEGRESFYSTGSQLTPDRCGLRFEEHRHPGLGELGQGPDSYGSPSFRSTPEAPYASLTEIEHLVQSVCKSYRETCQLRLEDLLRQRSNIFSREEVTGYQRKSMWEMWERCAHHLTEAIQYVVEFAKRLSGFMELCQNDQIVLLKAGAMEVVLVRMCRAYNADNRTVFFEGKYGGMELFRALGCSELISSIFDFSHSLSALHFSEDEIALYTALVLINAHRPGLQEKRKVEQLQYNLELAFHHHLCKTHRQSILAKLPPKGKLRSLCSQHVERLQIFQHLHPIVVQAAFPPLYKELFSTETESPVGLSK
Outline: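 Luciferase read-out: ONE-Glo luminescence after 30 min at room temperature, following 16hr doxycycline induction at 37C, 5% CO2 of CHO cells with TET-inducible ROR and RORE-LUC reporter; decreased luminescence = reduced reporter activity.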

Compound | Potency [1] | outcome [2] | outcome [3] | outcome [4] | Potency [5] | Potency [6] | outcome [7] | Potency [8] | Potency [9] | Potency [10] | Potency [11] | Potency [12] | Potency [13] | activation [14] | max response [15] | max response [16] | Potency [17] | Potency [18] | outcome [19] | Potency [20]
OC[P+](CO)(CO)CO | > 92 µM | inactive | inactive | inactive | inactive | inactive | inactive | inactive | 25.1 µM (active) | 31.6 µM (active) | inactive | inactive | inactive | -0.473% and -0.989% | -6.87% and -1.39% | -2.2% and -0.448% |  |  |  | 
O=C(O)c1cccc(Cl)c1 | > 92 µM |  | inactive |  | inactive | inactive |  | inactive | inactive | inactive | inactive | inactive | inactive | 0.728% | -1.81% | 0.516% | inactive | inactive | inactive | 
CCCCCC[N+](=O)[O-] | > 92 µM | inactive | inactive | inactive | inactive | inactive | inactive | inactive | inactive | inactive | inactive | inactive | inactive | 0.0869% | 6.24% | 1.74% | inactive |  | inactive | inactive
ClC(Cl)Br | > 92 µM | inactive | inactive | inactive | inactive | inactive | inactive | inactive | inactive | inactive | inactive | inactive | inactive | 0.136% | -1.39% | -4.5% | inactive | inactive | inactive | inactive
Oc1ccc(Cl)c(Cl)c1Cl | > 92 µM | inactive | inactive | inactive | inactive |  | inactive | inactive | inactive | inactive | inactive | 42.2 µM (active) |  | 3.11% |  | 8.33% | inactive | inactive | inactive | 
Nc1ccc(-c2ccc(N)cc2)cc1 | > 92 µM | inactive | inactive |  |  |  | inactive | inactive |  |  | inactive |  | inactive | 11.6% |  |  |  | inactive | inactive | inactive
O=C(Cl)c1ccccc1F | > 92 µM | inactive | inactive | inactive | inactive | inactive | inactive | inactive | inactive | inactive | inactive | inactive | inactive | 4.83% | -1.25% | 4.78% | inactive |  | inactive | inactive
N#C/C(N)=C(/N)C#N | > 92 µM | inactive | inactive |  | inactive | inactive | inactive | inactive | inactive | inactive | inactive | inactive | inactive | 0.971% | -0.162% | -1.96% | inactive | inactive | inactive | inactive
Cc1cnc[nH]1 | > 92 µM | inactive | inactive | inactive | inactive | inactive | inactive | inactive | inactive | inactive | inactive | inactive | inactive | 1.06% | -0.863% | -5.24% | inactive | inactive | inactive | inactive
CCCCC#N | > 92 µM | inactive | inactive | inactive | inactive | inactive | inactive | inactive | inactive | inactive | inactive | inactive | inactive | 1.07% | -3.73% | -0.572% | inactive | inactive | inactive | inactive
O=Cc1ccc(Cl)cc1Cl | > 92 µM | inactive | inactive |  | inactive | inactive | inactive | inactive | inactive |  | inactive | inactive | inactive | -0.378% |  | 2.77% | inactive | inactive | inactive | inactive
CC(C)OS(C)(=O)=O | > 92 µM | inactive | inactive | inactive | inactive | inactive | inactive |  | inactive | inactive | inactive | inactive | inactive | 1.58% |  | -0.369% | inactive | inactive | inactive | 
c1ccc2c(c1)CCNC2 | > 92 µM | inactive | inactive | inactive | inactive | inactive |  | inactive | inactive | inactive | inactive | inactive | inactive | -1.3% | 5.32% | -0.393% | inactive | inactive | inactive | inactive
O=[N+]([O-])c1ccc2c3c(cccc13)CC2 |  | inactive | inactive | inactive | inactive |  | inactive | inactive |  | inactive | inactive | 37.6 µM (active) |  |  | -11.3% and -0.119% |  | inactive | inactive | inactive | inactive
